SMILES strings stand for the structures. Results filed as inconclusive are left out. Active and inactive are the calls of the source. Unless noted, calls follow the shape of the dose curve; as a rule, active = well fitted curve in the direction sought with a large enough effect in the repeat runs; inconclusive = weak or mixed curves; inactive = no such curve, though single readings can be large; an effect the other way counts as inactive or inconclusive.

Test [1] in a line: qHTS assay to identify small molecule antagonists of the glucocorticoid receptor (GR) signaling pathway - cell viability counter screen (AID 720693). Also: nearly all actives have a fitted effect of over 55% in size. In general terms: qHTS replaces the single test concentration by a dilution series.
Test [2] is described as follows: qHTS assay for identifying genotoxic compounds that show differential cytotoxicity against isogenic chicken DT40 cell lines with known DNA damage response pathways - wild type cell line (AID 743012). Also: nearly all actives have a fitted effect of over 60% in size. Also: potency is read from the fitted curve at half-maximal effect. A digest of the protocol:
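Endpoint: CellTiter-Glo luminescence, 30 min RT. Cells: wild type DT40, 300/well. Exposure: compounds in DMSO, 40 h, 37 C/5% CO2, after ~0.5 h pre-incubation.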

A short description of test [3]: qHTS assay for identifying genotoxic compounds that show differential cytotoxicity against isogenic chicken DT40 cell lines with known DNA damage response pathways - Rev3 mutant cell line (AID 743014). Also: nearly all actives have a fitted effect of over 55% in size. Also: potency is read from the fitted curve at half-maximal effect.
Test [4] can be described thus: qHTS assay for identifying genotoxic compounds that show differential cytotoxicity against isogenic chicken DT40 cell lines with known DNA damage response pathways - Rad54/Ku70 mutant cell line (AID 743015). Also: nearly all actives have a fitted effect of over 60% in size. Also: potency is read from the fitted curve at half-maximal effect.
Test [5] can be described thus: qHTS assay to identify small molecule antagonists of the androgen receptor (AR) signaling pathway - cell viability counter screen (AID 743033; also: nearly all actives have a fitted effect of over 45% in size).
Test [6] in a line: qHTS assay to identify small molecule antagonists of the androgen receptor (AR) signaling pathway using the MDA cell line - cell viability counter screen (AID 743041; also: nearly all actives have a fitted effect of over 45% in size). A digest of the protocol: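 Viability read by CellTiter-Fluor fluorescence in the same wells as the antagonist screen, added after 15.5 h of a 16 h, 37C exposure. Human breast carcinoma MDA-kb2 AR-luc cells, compounds co-dosed with agonist R1881.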

Test [7] deals with Androgen receptor (Homo sapiens) (UniProt P10275). Briefly: qHTS assay to identify small molecule antagonists of the androgen receptor (AR) signaling pathway (AID 743035; active = well fitted inhibition curve with a large enough effect in the signal ratio in the repeat runs, not every such curve was filed as active; the % refers to the signal ratio; also: potency is read from the fitted curve at half-maximal effect). A digest of the protocol:
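R1881 agonist challenge of a HEK293 UAS-beta-lactamase AR reporter line in the presence of compound (16 h, 37C); signal taken as FRET fluorescence after 2 h with LiveBLAzer B/G substrate at room temperature.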

For test [8] the target is unchanged. Briefly: qHTS assay to identify small molecule agonists of the androgen receptor (AR) signaling pathway (AID 743036; active = well fitted activation curve with a large enough effect in the signal ratio in the repeat runs, with a control signal flat, not every such curve was filed as active; the % refers to the signal ratio). In outline: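 Reporter line: GeneBLAzer AR-UAS-bla-GripTite (HEK293). Steps: plate cells, 4 h rest, add compounds, 16 h at 37C, add LiveBLAzer B/G substrate, 2 h at RT, read fluorescence.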
For test [9] the target is unchanged. Briefly: qHTS assay to identify small molecule agonists of the androgen receptor (AR) signaling pathway using the MDA cell line (AID 743040; also: nearly all actives have a fitted effect of over 20% in size; also: potency is read from the fitted curve at half-maximal effect). A digest of the protocol: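 Luciferase agonist assay: 16 h compound exposure at 37C without CO2 in MDA-kb2 AR-luc cells, whose MMTV promoter responds to both AR and GR. Luminescence measured after 30 min room-temperature incubation with ONE-Glo.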

For test [10] the target is unchanged. Put plainly: qHTS assay to identify small molecule antagonists of the androgen receptor (AR) signaling pathway using the MDA cell line (AID 743042; also: nearly all actives have a fitted effect of over 55% in size). In outline:
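Antagonist mode: compounds plus R1881 agonist added to MDA-kb2 AR-luc cells, incubated 16 h at 37C. Luciferase reporter luminescence quantified, with multiplexed CellTiter-Fluor readout for cell viability.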

Chain of Androgen receptor (Homo sapiens) (P10275 whole entry, looked up): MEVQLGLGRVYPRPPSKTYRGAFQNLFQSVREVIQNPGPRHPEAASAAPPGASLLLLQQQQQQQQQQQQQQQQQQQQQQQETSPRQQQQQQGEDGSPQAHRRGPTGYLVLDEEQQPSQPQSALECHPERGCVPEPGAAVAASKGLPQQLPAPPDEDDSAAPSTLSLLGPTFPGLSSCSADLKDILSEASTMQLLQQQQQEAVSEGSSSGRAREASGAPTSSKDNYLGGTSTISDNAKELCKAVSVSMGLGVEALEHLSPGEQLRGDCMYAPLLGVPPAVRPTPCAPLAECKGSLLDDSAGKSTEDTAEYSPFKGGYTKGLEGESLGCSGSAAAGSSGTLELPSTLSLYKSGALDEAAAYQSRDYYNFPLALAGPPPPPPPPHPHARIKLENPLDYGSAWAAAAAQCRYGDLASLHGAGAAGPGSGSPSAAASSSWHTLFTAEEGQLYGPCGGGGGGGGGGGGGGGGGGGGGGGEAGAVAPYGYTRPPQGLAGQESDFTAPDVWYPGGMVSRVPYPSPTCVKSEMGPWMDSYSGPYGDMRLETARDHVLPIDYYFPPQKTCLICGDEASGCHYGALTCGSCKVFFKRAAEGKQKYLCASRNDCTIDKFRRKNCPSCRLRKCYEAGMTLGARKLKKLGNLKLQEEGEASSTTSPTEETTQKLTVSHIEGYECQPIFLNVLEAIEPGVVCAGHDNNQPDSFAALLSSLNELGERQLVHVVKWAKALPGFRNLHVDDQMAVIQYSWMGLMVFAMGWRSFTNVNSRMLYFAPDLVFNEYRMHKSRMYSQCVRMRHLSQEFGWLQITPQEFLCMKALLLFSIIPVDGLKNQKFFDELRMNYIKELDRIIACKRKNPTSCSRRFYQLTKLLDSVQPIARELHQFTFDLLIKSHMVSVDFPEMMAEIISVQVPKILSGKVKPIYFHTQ

Take `NC(CS)C(=O)O` (centres undefined): the compound was called inactive in test [1] and in test [5]. Besides, the Potency result in [2], in test [3] and in test [4] was “inactive” in each case.
With `CCC(=O)c1cccc(Cl)c1`, the outcome in test [1] and in test [5] was inactive. The Potency result in test [2], in test [3], in test [4] and in test [6] was “inactive” in each case.
In the case of `Nc1ccc2cc(S(=O)(=O)O)ccc2c1`, the compound was called inactive in [1] and in test [5]. Moreover, the Potency entry in [2], in test [3], in [4] and in test [6] was “inactive” each time.
For `C1COCCO1`, the call in [1], in [5], in test [8] and in test [10] was inactive. Also, the Potency entry in test [2], in [3], in test [4], in [7], in test [9] and in test [6] was “inactive” each time.
For `CCCCCCC(=O)OCC`, the compound was classed as inactive in [1] and in test [5]. In addition, the Potency entry in test [2], in [3], in [4] and in test [6] was “inactive” throughout.
Regarding `CCO[Si](CCCN=C=O)(OCC)OCC`, the compound was called inactive in test [1] and in test [5]. Moreover, the Potency result in test [2], in test [3], in test [4] and in test [6] was “inactive” throughout.
`Cc1ccc(Nc2ccc(O)c3c2C(=O)c2ccccc2C3=O)cc1`: the result in test [1] and in test [5] was inactive. Further, the Potency result in test [2], in test [3], in test [4] and in [6] was “inactive” throughout.
In the case of `COC(C(=O)O)c1ccccc1` (centres undefined), the compound was classed as inactive in test [1] and in test [5]. For the same compound, the Potency result in test [2], in test [3], in [4] and in test [6] was “inactive” throughout.
For `CCCCCCCCCCCCCCCCCC(=O)OCCCCCCCCCCCCCC(C)C`, the compound was called inactive in [1] and in [5]. Also, the Potency entry in test [2], in [3], in [4] and in [6] was “inactive” each time.
In the case of `CCCc1ccc(N)cc1`, the result in [1] and in [5] was inactive. The Potency result in test [2], in test [3], in test [4] and in test [6] was “inactive” throughout.
Take `C=C(C)C(=O)OCCC(C)OC(=O)C(=C)C` (centres undefined): the compound was classed as inactive in [1] and in test [5]. Besides, the Potency entry in test [2], in [3], in test [4] and in test [6] was “inactive” throughout.
In the case of `Cc1cc(C)c(NC(=O)CN(CC(=O)O)CC(=O)O)c(C)c1Br`, the call in [1] and in [5] was inactive. The Potency entry in test [2], in test [3], in test [4] and in [6] was “inactive” in each case.
`NC(=O)c1ncn([C@@H]2O[C@H](CO)[C@@H](O)[C@H]2O)c1O`: the result in test [1] and in test [5] was inactive. The Potency entry in test [2], in test [3], in test [4] and in [6] was “inactive” each time.
As to `CC(C)c1cccc(C(C)C)c1N`, the call in test [1] and in [5] was inactive. Moreover, the Potency entry in test [2], in test [3], in test [4] and in test [6] was “inactive” in each case.
For the compound `Cc1ncc(CSSCc2cnc(C)c(O)c2CO)c(CO)c1O`, the result in [1], in [5], in test [8] and in test [10] was inactive. Moreover, the Potency result in test [2], in test [3], in test [4], in test [9] and in [6] was “inactive” in each case.
`COc1ccc(NC(C)=O)cc1`: the call in test [1], in [5], in test [8] and in [10] was inactive. Also, the Potency result in [2], in [3], in [4], in test [7], in test [9] and in [6] was “inactive” each time.
As for `O=C(O)c1ccccc1-c1ccc(C(F)(F)F)cc1`, the call in [1] and in test [5] was inactive. Also, the Potency result in test [2], in test [3], in test [4] and in test [6] was “inactive” each time.
For the compound `O=S(=O)(O)c1ccccc1O`, the outcome in [1], in test [5], in test [8] and in test [10] was inactive. The Potency entry in [2], in test [3], in [4], in test [7], in test [9] and in [6] was “inactive” throughout.
In the case of `C1=C\CC/C=C\CC/C=C\CC/1`, the result in test [1] and in [5] was inactive. For the same compound, the Potency entry in [2], in test [3], in [4] and in [6] was “inactive” throughout.
Regarding `CCOC(=O)Nc1ccc2c(c1)N(C(=O)CCN1CCOCC1)c1ccccc1S2`, the call in [1], in test [5], in [8] and in [10] was inactive. Moreover, the Potency result in test [2], in test [3], in test [4], in [7] and in [6] was “inactive” each time. The Potency in test [9] was 12.7 µM (active).
Regarding `O=C(O)/C=C/c1ccc(/C=C/C(=O)O)cc1`, the compound was classed as inactive in test [1], in [5], in test [8] and in test [10]. For the same compound, the Potency result in test [2], in test [3], in [4], in [7], in test [9] and in [6] was “inactive” throughout.
For the compound `C#CC(O)C(CC)CCCC` (centres undefined), the compound was classed as inactive in test [1], in [5], in test [8] and in test [10]. For the same compound, the Potency entry in [2], in test [3], in test [4], in test [7], in [9] and in test [6] was “inactive” in each case.
As to `CCCC(=O)O[C@]1(C(=O)CCl)[C@@H](C)C[C@H]2[C@@H]3CCC4=CC(=O)C=C[C@]4(C)[C@@]3(F)C(=O)C[C@@]21C`, the call in test [1], in test [5] and in test [10] was inactive. Also, the Potency in test [2] was 6.68 µM (active); in test [3], 7.5 µM (active); in test [4] it was 13.3 µM (active); in [7], 7.56 µM (active); in [9], 0.006 µM (active).
`C[N+](C)(C)CC[N+]1(C)Cc2c(Cl)c(Cl)c(Cl)c(Cl)c2C1`: the outcome in [1] and in [5] was inactive. The Potency entry in test [2], in test [3], in test [4] and in test [6] was “inactive” throughout.
On to `CCc1cc(S(=O)(=O)O)c2cc(C(C)C)cccc1-2`, for which the compound was classed as inactive in test [1] and in test [5]. Besides, the Potency result in test [2], in test [3], in test [4] and in test [6] was “inactive” throughout.
On to `COc1ccc(COC=O)cc1`, for which the result in [1] and in [5] was inactive. Besides, the Potency entry in test [2], in test [3], in test [4] and in test [6] was “inactive” throughout.

For the origin of these results see PubChem BioAssay (Tox21).
